The nature of assay [1]: compounds binding Alexa647 anti-His antibody – biochemical, small-molecule microarray, 635 nm fluorescence, artefact control for SMM control protein annotation, primary screen (AID 1128).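 Further: score merges feature fluorescence with signal-to-noise for each printed compound spot.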 To be noted: higher = more signal.
Assay [2] deals with Human papillomavirus type 1a E7 protein (residues 1-88). The assay can be described thus: HPV1a E7 small-molecule binders, primary screen, biochemical, small-molecule microarray, residues 1-88, 635 nm (AID 1129). Particulars: small-molecule microarray binding, fluorescence 635 nm; higher = more signal.
For assay [3], the target named is Focal adhesion kinase 1 (Homo sapiens) (UniProt Q05397). As to the kind of experiment: PTK2 protein binding on printed compound slides – biochemical, small-molecule microarray, 635/667 nm fluorescence, BSA, DTT, primary screen (AID 1130).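 Further: composite of spot emission at 667 nm and signal to noise over triplicate slides.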 To be noted: 635 nm fluorescence, higher = more signal.
Focal adhesion kinase 1 (Homo sapiens), sequence (Q05397 whole entry, looked up): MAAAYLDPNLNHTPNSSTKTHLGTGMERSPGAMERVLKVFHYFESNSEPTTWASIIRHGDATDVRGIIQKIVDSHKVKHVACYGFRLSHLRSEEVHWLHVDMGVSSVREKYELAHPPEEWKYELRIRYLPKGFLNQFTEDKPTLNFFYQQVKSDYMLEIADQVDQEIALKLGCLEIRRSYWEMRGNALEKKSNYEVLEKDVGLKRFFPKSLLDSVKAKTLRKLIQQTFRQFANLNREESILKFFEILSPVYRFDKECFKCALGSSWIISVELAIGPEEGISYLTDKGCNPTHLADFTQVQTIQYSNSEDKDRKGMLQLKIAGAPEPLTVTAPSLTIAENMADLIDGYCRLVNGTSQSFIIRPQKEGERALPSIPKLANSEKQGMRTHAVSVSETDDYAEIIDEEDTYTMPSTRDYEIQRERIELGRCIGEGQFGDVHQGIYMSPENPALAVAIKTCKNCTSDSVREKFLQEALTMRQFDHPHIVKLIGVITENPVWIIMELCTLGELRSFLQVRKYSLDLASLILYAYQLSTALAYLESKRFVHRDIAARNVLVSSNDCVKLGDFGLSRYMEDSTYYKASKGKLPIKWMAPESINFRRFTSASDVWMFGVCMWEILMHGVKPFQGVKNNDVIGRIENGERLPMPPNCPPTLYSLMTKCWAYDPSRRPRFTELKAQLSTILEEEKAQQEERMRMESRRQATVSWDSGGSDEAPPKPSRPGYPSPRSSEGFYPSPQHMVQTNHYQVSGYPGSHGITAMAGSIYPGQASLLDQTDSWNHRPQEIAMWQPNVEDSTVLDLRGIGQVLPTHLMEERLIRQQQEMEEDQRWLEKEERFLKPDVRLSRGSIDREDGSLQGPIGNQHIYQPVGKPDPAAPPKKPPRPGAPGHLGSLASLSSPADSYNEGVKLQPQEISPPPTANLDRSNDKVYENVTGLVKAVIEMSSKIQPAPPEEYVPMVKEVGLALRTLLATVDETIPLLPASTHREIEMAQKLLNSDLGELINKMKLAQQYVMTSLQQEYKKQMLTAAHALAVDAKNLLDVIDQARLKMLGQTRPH
The subject of assay [4] is Fibrinogen (Alexa647-labelled). The assay can be described thus: Alexa647-fibrinogen binding to printed small molecules – biochemical, small-molecule microarray, 635/667 nm fluorescence, artefact control for SMM control-protein annotation, profiling panel (AID 1131).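 Further: z-score merges 667 nm fluorescence with per-spot signal-to-noise over triplicate slides.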 Particulars: fibrinogen-A647 binding fluorescence, higher = more signal.
Assay [5] has as its target Follistatin (Homo sapiens) (UniProt P19883). As to the kind of experiment: FST protein binding to printed compounds – biochemical, small-molecule microarray, 635/667 nm fluorescence, primary screen (AID 1132). To be noted: 635 nm fluorescence, higher = more signal.
In assay [6] the target is Fibroblast growth factor 2 (Homo sapiens) (UniProt P09038). The assay can be described thus: basic fibroblast growth factor binding to printed compounds – biochemical, small-molecule microarray, 635/667 nm fluorescence, primary screen (AID 1133). Particulars: FGF2, fluorescence 635/667, higher = more signal.
Fibroblast growth factor 2 (Homo sapiens), sequence (P09038 whole entry, looked up): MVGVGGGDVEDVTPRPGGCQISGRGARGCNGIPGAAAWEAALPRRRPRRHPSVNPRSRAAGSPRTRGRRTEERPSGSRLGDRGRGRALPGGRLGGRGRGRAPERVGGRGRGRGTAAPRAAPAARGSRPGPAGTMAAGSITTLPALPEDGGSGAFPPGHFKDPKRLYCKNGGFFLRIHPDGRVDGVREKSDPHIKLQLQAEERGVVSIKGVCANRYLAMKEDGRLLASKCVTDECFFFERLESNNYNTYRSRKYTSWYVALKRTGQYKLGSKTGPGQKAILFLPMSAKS
A short description of assay [7]: JC-1 mitochondrial potential readout, lung cancer cells – cell-based, A549, JC-1 fluorescence, basal, 24 h, 100 nL, profiling panel (AID 1138).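 Further: A549 lung adenocarcinoma cells under basal conditions with no added stimulus; test concentration not given here.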 To be noted: higher = more signal.
A further assay relates to Lefty1. As to the kind of experiment: Lefty1 protein binding to printed compounds – biochemical, small-molecule microarray, 635/667 nm fluorescence, primary screen (AID 1139). To be noted: fluorescence 635/667, higher = more signal.
Assay [8] relates to wheat germ agglutinin (Triticum aestivum), Alexa647-labelled. The assay can be described thus: Alexa647-WGA lectin binding to printed small molecules – biochemical, small-molecule microarray, 635/667 nm fluorescence, artefact control for SMM control-protein annotation, profiling panel (AID 1140).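 Further: score merges 667 nm feature emission with signal to noise over triplicate slides.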 Particulars: WGA-A647 binding, 635 nm fluorescence, higher = more signal.
The target in assay [9] is Luciferin 4-monooxygenase (Photinus pyralis) (UniProt P08659). As to the kind of experiment: inhibition of purified Photinus pyralis luciferase – biochemical, luminescence, purified enzyme, 2006 set, primary screen (AID 1141).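 Further: cell-free assay with purified firefly luciferase at 100 ng per well in PBS; test concentration not given here.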 To be noted: purified firefly luciferase, SteadyGlo luminescence, 30 min; higher = more signal, called active from +8 up or from −8 down.
Luciferin 4-monooxygenase (Photinus pyralis), sequence (P08659 whole entry, looked up): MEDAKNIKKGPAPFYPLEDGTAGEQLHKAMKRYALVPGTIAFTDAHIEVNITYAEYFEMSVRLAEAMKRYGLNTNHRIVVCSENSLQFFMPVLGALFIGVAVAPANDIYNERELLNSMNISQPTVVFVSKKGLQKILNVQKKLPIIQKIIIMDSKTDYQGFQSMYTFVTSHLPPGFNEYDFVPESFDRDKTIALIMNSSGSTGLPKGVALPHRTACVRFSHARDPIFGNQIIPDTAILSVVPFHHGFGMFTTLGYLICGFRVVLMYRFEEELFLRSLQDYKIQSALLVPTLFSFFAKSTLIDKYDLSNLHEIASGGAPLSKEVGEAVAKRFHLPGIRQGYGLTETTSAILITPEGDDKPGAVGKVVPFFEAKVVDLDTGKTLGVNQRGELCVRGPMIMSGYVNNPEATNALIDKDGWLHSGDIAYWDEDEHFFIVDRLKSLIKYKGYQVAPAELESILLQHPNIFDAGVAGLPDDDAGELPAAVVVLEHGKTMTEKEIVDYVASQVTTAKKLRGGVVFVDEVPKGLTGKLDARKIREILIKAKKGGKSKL
Assay [10] deals with Wnt5a (protein binding on small-molecule microarray). As to the kind of experiment: small molecules binding Wnt5a protein – biophysical, small-molecule microarray, 635/667 nm fluorescence, primary screen (AID 1142).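 Further: fluorescence read at 667 nm with signal to noise per printed feature.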 Particulars: 635 nm fluorescence, higher = more signal.
Assay [11] is described as follows: ATP-based viability of Huh7 replicon cells – cell-based, CellTiter-Glo luminescence, basal, 48 h, cytotoxicity control for HCV replication inhibitor project, primary screen (AID 1143).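 Further: Huh7 hepatoma cells carrying a hepatitis C replication reporter with no stimulus; test concentration not given here.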 Particulars: higher = more signal, called active from +8 up or from −8 down.
A short description of assay [12]: Pseudomonas biofilm growth suppression – PAO1 strain, BacTiter-Glo luminescence, LB-PBS, primary screen (AID 1144). To be noted: P. aeruginosa PAO1 biofilm, 12 h, higher = more signal.
A short description of assay [13]: basal CRE-LacZ reporter activity in PC12 – cell-based, unstimulated, primary screen (AID 1145). To be noted: no forskolin, luminescence, 4.5 h, higher = more signal, called active from +8 up or from −8 down.
Assay [14] in a line: forskolin-driven CRE-LacZ activity in PC12 – cell-based, CRE-LacZ reporter, forskolin-stimulated, primary screen (AID 1146).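 Further: PC12 cells with 6xCRE LacZ reporter stimulated by forskolin 10 µM; beta-galactosidase reporter signal reflecting CREB driven transcription.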 Particulars: luminescence, 4.5 h, higher = more signal, called active from +8 up or from −8 down.
For assay [15], the target named is Streptavidin (Streptomyces avidinii) (UniProt P22629). The assay can be described thus: compounds binding control protein streptavidin – biophysical, small-molecule microarray, 635/667 nm fluorescence, artefact control for SMM compound annotation, primary screen (AID 1147).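 Further: signal reflects streptavidin binding to arrayed compounds as a control protein.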 To be noted: higher = more signal.
Streptavidin (Streptomyces avidinii), sequence (P22629 whole entry, looked up): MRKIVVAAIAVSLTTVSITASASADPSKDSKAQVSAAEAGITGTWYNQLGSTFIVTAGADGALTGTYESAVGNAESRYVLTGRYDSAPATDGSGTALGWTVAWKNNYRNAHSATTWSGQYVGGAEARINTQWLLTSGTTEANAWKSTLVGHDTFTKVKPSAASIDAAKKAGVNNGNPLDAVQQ
Assay [16] in a line: probe aInhba binding on compound microarray – biochemical, small-molecule microarray, 635/667 nm fluorescence, primary screen (AID 1148).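 Further: score merges 667nm spot fluorescence with signal-to-noise for antibody binding to printed compounds.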 Particulars: higher = more signal.
In assay [17] the target is Torsin-1A (Homo sapiens) (UniProt O14656). As to the kind of experiment: TOR1A wild-type binding on microarray – cell lysate, small-molecule microarray, lysate, 635/667 nm, primary screen (AID 1149). Particulars: COS7 hTOR1A-WT lysate, 635 nm fluorescence, higher = more signal.
Torsin-1A (Homo sapiens), sequence (O14656 whole entry, looked up): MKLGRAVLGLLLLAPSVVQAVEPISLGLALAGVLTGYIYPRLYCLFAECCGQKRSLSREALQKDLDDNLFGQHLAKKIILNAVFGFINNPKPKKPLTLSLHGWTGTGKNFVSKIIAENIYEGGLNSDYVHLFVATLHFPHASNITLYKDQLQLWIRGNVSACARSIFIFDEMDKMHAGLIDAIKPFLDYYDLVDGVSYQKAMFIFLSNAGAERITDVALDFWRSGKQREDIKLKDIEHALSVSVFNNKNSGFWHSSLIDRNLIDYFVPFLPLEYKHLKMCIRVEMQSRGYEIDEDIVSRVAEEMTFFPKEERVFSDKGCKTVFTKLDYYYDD
Assay [18] has the same target. As to the kind of experiment: torsin A mutant lysate binding on microarrays – cell lysate, small-molecule microarray, COS7 lysate, 635/667 nm fluorescence, primary screen (AID 1150).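 Further: score pools 667 nm emission and signal to noise measuring lysate protein binding.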 To be noted: COS7 hTOR1A mutant lysate, 635 nm fluorescence, higher = more signal.
Assay [19] has as its system Sonic hedgehog protein (Shh). The assay can be described thus: Sonic hedgehog microarray binding compounds – biochemical, small-molecule microarray, 635/667 nm fluorescence, primary screen (AID 1151).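 Further: Shh protein binding to compounds spotted on small-molecule microarray slides; score combines spot fluorescence intensity with signal-to-noise across triplicate slides.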 To be noted: 635 nm fluorescence, higher = more signal.

This is an account of results in PubChem BioAssay.

The source made the active and inactive calls. Unless noted, how the calls were made is not given here.

Follistatin (Homo sapiens), sequence (P19883 whole entry, looked up): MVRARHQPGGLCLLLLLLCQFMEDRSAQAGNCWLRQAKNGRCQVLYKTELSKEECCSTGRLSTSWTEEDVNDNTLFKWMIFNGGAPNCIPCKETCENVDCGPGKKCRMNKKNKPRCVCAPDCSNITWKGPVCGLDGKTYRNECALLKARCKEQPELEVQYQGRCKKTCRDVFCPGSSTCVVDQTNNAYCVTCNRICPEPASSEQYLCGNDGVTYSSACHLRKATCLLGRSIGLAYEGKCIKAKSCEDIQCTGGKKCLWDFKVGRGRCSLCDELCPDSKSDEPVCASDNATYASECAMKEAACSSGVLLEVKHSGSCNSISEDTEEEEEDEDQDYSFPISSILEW

For the compound `C#CCNC(=O)[C@H](Cc1ccccc1)NC(=O)CCC(=O)O`, the composite z-score in assay [1] was -1.08; in assay [2], -0.912; in [3] it was -0.318; in [4], -1.74; in assay [5], -1.69; in [6], -0.246. For the same compound, the composite z-score is -0.804 in the assay with Lefty1; -1.19 in [8]; -0.0994 in assay [10]; -0.869 in assay [15]; -0.146 in assay [16]; 0.119 with Torsin-1A (Homo sapiens) [17]. Also, the composite z-score with Torsin-1A (Homo sapiens) [18] was 0.544; in [19], -0.192. Besides, the z-score in assay [7] was -0.68; in assay [9], 0.0223 (inactive); in assay [11], 0.0187 (inactive); in assay [12], 0.743 (inactive); in assay [13], 0.656 (inactive); in assay [14] it was 0.301 (inactive).
Take `CN1C(=O)C2C=CC(C(O)C3=C[C@H]4C[C@@H](C3)C4(C)C)N(Nc3ccccc3)C2C1=O` (stereo not given in full): the composite z-score in [1] stood at 0.274; in assay [2], 1.19; in [3], 0.608; in assay [4], 0.816; in assay [5] it was 1.18; in assay [6], 0.0364. The composite z-score in the assay on Lefty1 was 0.446; in assay [8], 0.782; in [10], 0.0737; in [15], 0.186; in assay [16], -0.0313; in the assay with Torsin-1A (Homo sapiens) [17] it was -0.189. Besides, the composite z-score came to 0.276 in the assay with Torsin-1A (Homo sapiens) [18] and 0.447 in assay [19]. Besides, the z-score in assay [7] was -0.838; in [9], -0.179 (inactive); in [11] it was 0.435 (inactive); in [12], -0.79 (inactive); in assay [13], 0.812 (inactive); in assay [14], 0.767 (inactive).
`CC(C)(C)C(=O)N[C@@H](c1ccc(Cl)cc1)[C@]1(C)C[C@H]1C1CCCCC1`: the composite z-score is 0.893 in [1]; 1.21 in assay [2]; 1.19 in [3]; 1.02 in [4]; 0.279 in assay [5]; -0.386 in [6]. Further, the composite z-score was -0.775 in the assay with Lefty1; 0.537 in [8]; 0.182 in assay [10]; 2.44 in assay [15]; 0.634 in assay [16]; 0.895 with Torsin-1A (Homo sapiens) [17]. The composite z-score with Torsin-1A (Homo sapiens) [18] is 1.18; in [19], -0.546. Besides, the z-score in assay [7] is 2.63; in [9], 0.542 (inactive); in [11], -2.95 (inactive); in assay [12], -0.153 (inactive); in [13] it was 0.197 (inactive); in assay [14] it was 0.456 (inactive).
For the compound `COCCOC(=O)N1C(=O)[C@@]2(c3cc(C#Cc4ccc(OC)cc4)ccc31)[C@H](C(=O)N1CCCCCCC1)[C@H]1C(=O)O[C@H](c3ccccc3)[C@H](c3ccccc3)N1[C@@H]2c1ccc(OCCO)cc1`, the composite z-score in assay [1] was 0.885; in [2], 0.94; in [3], 0.409; in [4] it was 0.905; in assay [5], 1.58; in [6] it was 2.1. For the same compound, the composite z-score in the assay on Lefty1 came to 1.36; in assay [8], 1.32; in [10], 0.812; in assay [15], 1.67; in [16] it was 1.82; with Torsin-1A (Homo sapiens) [17], 1.12. The figures for the composite z-score (with Torsin-1A (Homo sapiens) [18]; in assay [19]) were 1.06 and 2.15, respectively. Moreover, the z-score in [7] is -0.951; in [9] it was -2.56 (inactive); in assay [11], -4.68 (inactive); in assay [12], -1.97 (inactive); in [13], 0.0857 (inactive); in assay [14], -0.66 (inactive).
Take `C=CCNC(=O)[C@H]1[C@@H]2C(=O)O[C@@H](c3ccccc3)[C@@H](c3ccccc3)N2[C@@H](c2ccc(OCCO)cc2)[C@]12C(=O)N(C(=O)OCCOC)c1ccccc12`: the composite z-score in assay [1] turned out to be 2.75; in assay [2] it was 1.25; in [3], 0.389; in assay [4], 0.962; in [5], 1.33; in [6], 1.53. For the same compound, the composite z-score with Lefty1 came out at 0.807; in [8], 0.789; in assay [10] it was 0.25; in assay [15] it was 0.614; in assay [16], 0.0925; with Torsin-1A (Homo sapiens) [17], 0.895. Also, the composite z-score is 0.497 in the assay with Torsin-1A (Homo sapiens) [18] and 1.95 in assay [19]. Moreover, the z-score in assay [7] was -0.134; in assay [9], 0.122 (inactive); in [11] it was -2.05 (inactive); in assay [12], -0.478 (inactive); in [13], 0.802 (inactive); in assay [14] it was 9.23 (active).
